For 6 compounds, inhibition results are on record in ChEMBL document CHEMBL1961873, “Compounds: GSK PKIS; Assays: Nanosyn kinase panel” (2012).

Assay [1] has as its target Rho-associated protein kinase 1 (Homo sapiens) (UniProt Q13464). Particulars: at 1 µM.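 Note: reported values are mean percent inhibition of ROCK1.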
The target of assay [2] is Rho-associated protein kinase 2 (Homo sapiens) (UniProt O75116). Particulars: at 0.1 µM.
For assay [3] the target is unchanged. Particulars: at 1 µM.
The target in assay [4] is Ribosomal protein S6 kinase alpha-1 (Homo sapiens) (UniProt Q15418). Particulars: at 0.1 µM.
The target is the same in assay [5]. Particulars: at 1 µM.
The target in assay [6] is Ribosomal protein S6 kinase alpha-3 (Homo sapiens) (UniProt P51812). Particulars: at 0.1 µM.
Assay [7] has the same target. Particulars: at 1 µM.
In assay [8] the target is Ribosomal protein S6 kinase alpha-2 (Homo sapiens) (UniProt Q15349). Particulars: at 0.1 µM.
Chain of Ribosomal protein S6 kinase alpha-2 (Homo sapiens) (Q15349 whole entry): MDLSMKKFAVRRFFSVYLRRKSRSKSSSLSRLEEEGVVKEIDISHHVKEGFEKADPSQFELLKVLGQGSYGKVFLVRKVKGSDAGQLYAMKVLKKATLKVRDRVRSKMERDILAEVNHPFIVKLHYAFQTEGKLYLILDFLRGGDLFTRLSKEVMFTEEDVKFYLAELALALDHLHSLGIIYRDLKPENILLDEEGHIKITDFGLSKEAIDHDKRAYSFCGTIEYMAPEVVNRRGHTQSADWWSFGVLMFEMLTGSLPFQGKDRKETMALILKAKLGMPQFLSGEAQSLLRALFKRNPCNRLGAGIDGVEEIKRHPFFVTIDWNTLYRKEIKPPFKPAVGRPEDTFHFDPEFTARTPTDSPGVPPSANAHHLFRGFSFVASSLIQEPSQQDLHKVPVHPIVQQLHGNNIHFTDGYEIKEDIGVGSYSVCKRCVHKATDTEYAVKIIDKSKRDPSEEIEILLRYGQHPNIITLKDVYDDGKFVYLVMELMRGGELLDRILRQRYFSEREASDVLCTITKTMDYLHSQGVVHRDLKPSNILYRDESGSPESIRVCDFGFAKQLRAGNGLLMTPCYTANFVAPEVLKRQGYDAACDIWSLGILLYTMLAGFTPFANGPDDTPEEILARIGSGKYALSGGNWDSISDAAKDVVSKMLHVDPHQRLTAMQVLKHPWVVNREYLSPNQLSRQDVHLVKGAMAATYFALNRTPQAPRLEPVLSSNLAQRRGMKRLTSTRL
Assay [9] shares this target. Particulars: at 1 µM.
Assay [10] addresses Ribosomal protein S6 kinase alpha-6 (Homo sapiens) (UniProt Q9UK32). Particulars: at 0.1 µM.
Assay [11] shares this target. Particulars: at 1 µM.
Assay [12] has as its target T1, Serine/threonine-protein kinase Sgk1 (Homo sapiens) (UniProt O00141).
T1 sequence (whole entry): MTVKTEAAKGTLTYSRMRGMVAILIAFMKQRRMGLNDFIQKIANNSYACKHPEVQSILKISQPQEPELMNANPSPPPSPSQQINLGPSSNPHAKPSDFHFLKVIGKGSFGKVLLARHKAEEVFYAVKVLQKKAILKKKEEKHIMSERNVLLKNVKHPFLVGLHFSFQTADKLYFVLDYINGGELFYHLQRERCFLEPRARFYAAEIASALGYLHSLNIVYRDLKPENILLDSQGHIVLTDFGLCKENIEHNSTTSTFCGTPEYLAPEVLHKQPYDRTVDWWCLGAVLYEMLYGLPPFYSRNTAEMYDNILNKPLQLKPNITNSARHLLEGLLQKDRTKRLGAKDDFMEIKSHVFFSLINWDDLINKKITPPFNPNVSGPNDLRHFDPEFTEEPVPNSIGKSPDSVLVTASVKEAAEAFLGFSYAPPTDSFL
Particulars: at 0.1 µM.

The target of assay [13] is T1, Serine/threonine-protein kinase Sgk1 (Homo sapiens). Particulars: at 1 µM.
Assay [14] addresses T2, Serine/threonine-protein kinase Sgk2 (Homo sapiens) (UniProt Q9HBY8).
T2 sequence (whole entry): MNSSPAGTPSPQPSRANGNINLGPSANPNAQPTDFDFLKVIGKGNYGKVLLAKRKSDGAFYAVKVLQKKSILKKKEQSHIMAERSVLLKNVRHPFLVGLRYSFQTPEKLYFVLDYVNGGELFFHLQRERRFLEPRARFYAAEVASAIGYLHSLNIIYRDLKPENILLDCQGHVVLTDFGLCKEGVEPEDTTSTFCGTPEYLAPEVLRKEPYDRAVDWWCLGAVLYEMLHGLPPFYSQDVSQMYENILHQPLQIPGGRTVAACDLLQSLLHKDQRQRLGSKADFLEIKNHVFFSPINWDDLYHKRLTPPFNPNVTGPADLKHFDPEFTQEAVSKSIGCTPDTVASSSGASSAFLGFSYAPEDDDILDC
Particulars: at 0.1 µM.

Assay [15] deals with T2, Serine/threonine-protein kinase Sgk2 (Homo sapiens). Particulars: at 1 µM.
In assay [16] the target is T3, Serine/threonine-protein kinase Sgk3 (Homo sapiens) (UniProt Q96BR1).
T3 sequence (whole entry): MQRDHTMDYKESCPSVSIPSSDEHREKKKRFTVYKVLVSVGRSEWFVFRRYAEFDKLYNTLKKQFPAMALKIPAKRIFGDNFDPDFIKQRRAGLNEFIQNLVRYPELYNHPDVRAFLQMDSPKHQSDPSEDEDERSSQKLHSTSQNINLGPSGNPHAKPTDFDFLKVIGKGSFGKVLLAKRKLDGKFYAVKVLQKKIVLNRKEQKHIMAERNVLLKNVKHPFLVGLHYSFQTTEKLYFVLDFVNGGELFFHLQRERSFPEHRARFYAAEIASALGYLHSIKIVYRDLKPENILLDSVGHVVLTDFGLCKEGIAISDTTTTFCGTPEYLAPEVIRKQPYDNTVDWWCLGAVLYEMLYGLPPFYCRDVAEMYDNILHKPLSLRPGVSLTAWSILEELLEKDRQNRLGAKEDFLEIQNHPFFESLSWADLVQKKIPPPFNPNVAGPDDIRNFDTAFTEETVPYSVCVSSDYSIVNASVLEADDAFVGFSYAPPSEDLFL
Particulars: at 0.1 µM.

In assay [17] the target is T3, Serine/threonine-protein kinase Sgk3 (Homo sapiens). Particulars: at 1 µM.
In assay [18] the target is 5'-AMP-activated protein kinase catalytic subunit alpha-1 (Homo sapiens) (UniProt Q13131). Particulars: at 0.1 µM.
Chain of 5'-AMP-activated protein kinase catalytic subunit alpha-1 (Homo sapiens) (Q13131 whole entry, looked up): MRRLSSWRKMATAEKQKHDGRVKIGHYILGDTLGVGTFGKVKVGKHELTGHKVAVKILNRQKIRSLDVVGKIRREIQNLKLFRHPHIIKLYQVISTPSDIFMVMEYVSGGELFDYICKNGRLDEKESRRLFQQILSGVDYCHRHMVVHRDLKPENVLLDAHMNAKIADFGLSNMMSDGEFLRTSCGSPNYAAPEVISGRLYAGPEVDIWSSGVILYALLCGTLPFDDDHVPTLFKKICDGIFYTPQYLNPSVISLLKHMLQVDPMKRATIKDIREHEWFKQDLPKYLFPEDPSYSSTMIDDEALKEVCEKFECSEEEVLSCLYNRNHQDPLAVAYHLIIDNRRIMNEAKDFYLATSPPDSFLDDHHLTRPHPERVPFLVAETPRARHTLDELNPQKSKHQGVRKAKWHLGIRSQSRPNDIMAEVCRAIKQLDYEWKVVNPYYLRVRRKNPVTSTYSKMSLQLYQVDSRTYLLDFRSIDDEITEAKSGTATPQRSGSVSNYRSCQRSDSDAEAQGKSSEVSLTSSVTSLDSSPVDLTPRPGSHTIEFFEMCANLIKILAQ
Assay [19] shares this target. Particulars: at 1 µM.
Assay [20] has as its target 5'-AMP-activated protein kinase catalytic subunit alpha-2 (Homo sapiens) (UniProt P54646). Particulars: at 0.1 µM.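 Note: mean inhibition measured on the AMPK complex of alpha2, beta1 and gamma1 subunits.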

Chain of 5'-AMP-activated protein kinase catalytic subunit alpha-2 (Homo sapiens) (P54646 whole entry, looked up): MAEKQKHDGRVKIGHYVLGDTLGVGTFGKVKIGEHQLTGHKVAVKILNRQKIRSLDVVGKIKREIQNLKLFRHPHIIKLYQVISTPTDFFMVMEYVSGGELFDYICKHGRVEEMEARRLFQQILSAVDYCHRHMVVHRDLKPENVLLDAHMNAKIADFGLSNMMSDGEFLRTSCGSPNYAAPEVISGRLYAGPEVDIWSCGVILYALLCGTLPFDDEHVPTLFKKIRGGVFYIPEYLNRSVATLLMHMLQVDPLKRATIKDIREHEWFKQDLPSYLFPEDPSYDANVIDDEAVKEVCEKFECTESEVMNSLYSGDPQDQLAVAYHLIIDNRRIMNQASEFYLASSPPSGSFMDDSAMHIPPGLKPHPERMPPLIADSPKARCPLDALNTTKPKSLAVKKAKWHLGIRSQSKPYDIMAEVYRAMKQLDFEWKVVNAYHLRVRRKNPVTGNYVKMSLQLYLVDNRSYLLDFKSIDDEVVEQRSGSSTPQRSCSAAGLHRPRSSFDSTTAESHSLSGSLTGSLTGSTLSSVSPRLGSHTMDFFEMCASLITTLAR
Chain of Rho-associated protein kinase 1 (Homo sapiens) (Q13464 2-1354 limits assumed): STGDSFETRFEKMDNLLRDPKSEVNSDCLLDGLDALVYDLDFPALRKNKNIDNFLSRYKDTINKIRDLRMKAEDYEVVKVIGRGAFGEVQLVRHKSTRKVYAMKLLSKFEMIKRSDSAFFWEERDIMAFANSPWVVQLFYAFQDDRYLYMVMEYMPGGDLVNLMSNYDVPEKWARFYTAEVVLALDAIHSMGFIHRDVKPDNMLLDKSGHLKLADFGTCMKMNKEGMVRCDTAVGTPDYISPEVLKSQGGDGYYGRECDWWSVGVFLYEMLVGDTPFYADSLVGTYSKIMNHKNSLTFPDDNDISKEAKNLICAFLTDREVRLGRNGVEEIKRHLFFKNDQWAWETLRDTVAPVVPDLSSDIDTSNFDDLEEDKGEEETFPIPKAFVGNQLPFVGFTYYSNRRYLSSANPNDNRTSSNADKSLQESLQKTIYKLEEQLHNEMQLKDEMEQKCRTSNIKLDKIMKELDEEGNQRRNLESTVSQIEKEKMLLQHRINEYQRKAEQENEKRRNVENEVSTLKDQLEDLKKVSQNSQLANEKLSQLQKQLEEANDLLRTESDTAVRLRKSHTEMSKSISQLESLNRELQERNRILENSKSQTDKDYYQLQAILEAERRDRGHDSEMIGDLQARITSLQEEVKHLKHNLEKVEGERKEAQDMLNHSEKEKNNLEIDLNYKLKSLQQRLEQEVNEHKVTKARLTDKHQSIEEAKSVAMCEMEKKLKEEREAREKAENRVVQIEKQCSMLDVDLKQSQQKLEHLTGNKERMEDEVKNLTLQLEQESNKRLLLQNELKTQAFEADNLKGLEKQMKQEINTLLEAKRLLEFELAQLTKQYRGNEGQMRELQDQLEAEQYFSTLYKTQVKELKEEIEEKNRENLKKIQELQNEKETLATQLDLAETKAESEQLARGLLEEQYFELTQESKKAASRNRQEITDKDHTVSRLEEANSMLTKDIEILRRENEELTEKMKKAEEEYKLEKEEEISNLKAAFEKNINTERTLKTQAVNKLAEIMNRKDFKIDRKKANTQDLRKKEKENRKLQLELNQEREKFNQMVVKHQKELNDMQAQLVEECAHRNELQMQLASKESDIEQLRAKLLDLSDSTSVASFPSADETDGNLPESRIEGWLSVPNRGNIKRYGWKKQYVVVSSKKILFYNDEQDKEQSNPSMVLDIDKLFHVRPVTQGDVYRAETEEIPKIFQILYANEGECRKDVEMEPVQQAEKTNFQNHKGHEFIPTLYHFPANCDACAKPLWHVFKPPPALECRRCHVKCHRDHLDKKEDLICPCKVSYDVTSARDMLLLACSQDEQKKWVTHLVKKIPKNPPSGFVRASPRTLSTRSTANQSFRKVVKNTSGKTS
Chain of Rho-associated protein kinase 2 (Homo sapiens) (O75116 whole entry, looked up): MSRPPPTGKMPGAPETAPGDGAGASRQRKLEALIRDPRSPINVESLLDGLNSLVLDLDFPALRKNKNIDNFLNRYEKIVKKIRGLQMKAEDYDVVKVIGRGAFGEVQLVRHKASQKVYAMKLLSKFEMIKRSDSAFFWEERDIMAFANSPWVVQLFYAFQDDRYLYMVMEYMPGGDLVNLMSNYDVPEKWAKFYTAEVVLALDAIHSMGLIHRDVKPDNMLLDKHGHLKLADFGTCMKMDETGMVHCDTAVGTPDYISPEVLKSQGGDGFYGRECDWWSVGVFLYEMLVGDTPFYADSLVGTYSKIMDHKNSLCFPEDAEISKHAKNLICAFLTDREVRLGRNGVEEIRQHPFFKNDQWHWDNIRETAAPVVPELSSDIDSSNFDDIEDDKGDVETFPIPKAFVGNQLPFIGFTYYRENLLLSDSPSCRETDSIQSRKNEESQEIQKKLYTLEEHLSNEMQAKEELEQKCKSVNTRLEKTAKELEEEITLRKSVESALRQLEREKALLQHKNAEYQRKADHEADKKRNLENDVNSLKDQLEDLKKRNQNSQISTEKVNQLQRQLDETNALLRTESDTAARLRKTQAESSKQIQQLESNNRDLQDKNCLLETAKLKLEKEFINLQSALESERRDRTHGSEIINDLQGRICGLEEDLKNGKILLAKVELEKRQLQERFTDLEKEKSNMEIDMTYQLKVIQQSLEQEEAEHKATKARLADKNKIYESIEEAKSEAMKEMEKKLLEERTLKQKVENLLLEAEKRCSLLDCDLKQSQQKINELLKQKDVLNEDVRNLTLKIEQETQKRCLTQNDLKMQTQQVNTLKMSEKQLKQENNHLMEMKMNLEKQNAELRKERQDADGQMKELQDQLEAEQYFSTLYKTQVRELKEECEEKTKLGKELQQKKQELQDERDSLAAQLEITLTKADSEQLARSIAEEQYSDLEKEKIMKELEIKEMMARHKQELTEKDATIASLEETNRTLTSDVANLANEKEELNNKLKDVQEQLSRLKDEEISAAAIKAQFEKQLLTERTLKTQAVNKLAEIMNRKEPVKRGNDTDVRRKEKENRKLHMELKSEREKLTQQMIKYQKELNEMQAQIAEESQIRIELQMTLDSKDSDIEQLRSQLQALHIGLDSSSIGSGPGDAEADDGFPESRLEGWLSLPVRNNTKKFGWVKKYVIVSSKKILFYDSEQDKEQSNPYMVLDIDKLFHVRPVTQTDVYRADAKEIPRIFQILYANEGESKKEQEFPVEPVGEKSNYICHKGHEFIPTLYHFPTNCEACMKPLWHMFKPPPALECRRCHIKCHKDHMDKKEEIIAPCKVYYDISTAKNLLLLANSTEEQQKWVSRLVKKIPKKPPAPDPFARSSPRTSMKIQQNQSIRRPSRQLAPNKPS

As usually defined, the inhibition is the relative decrease from the control value, in per cent. As to `Cc1ccc(NC(=O)c2ccoc2)cc1-c1ccc(C(=O)NCC2CC2)cc1`, the inhibition is -0.4% in assay [1]; 0.78% in [2]; -1.14% in [3]; 1.06% in assay [4]; 0.4% in assay [5]; -0.62% in [6]. The inhibition in [7] is 0.11%; in assay [8], 2%; in assay [9], 1.72%; in [10] it was -0.1%; in [11], -0.14%; in assay [12], 0.63%. Further, the inhibition was 0.73% in assay [13]; 2.95% in assay [14]; -0.89% in [15]; 7.71% in assay [16]; 3.98% in assay [17]; 0.17% in assay [18]. Besides, the results for the inhibition in assay [19] and in [20] were 1.06% and -0.17%, respectively.
With `Fc1ccc(-c2ncn(C3CCNCC3)c2-c2ccnc(Oc3ccc(F)c(F)c3)n2)cc1`, the inhibition is 6.19% in assay [1]; 1.74% in assay [2]; 5.45% in assay [3]; 0.34% in [4]; 2.83% in assay [5]; -0.47% in assay [6]. The inhibition was 1.32% in assay [7]; 2.41% in assay [8]; 2.42% in assay [9]; 0.29% in assay [10]; -0.02% in [11]; 1.79% in [12]. The inhibition in [13] was 3.94%; in [14], 3.89%; in [15] it was 3.96%; in assay [16], 2.65%; in assay [17], 2.26%; in assay [18], 4.6%. In addition, the inhibition amounted to 5.31% in assay [19] and 3.75% in assay [20].
Take `Cc1ccc(C(=O)NC(C)C)cc1-c1ccc(C(=O)NCC2CC2)cc1`: the inhibition was -0.1% in [1]; -1.71% in assay [2]; -1.76% in assay [3]; 1.38% in assay [4]; -0.32% in [5]; 1.65% in assay [6]. In addition, the inhibition in assay [7] was 1.68%; in assay [8], -0.25%; in assay [9] it was 0.47%; in assay [10], -0.44%; in assay [11] it was 0.59%; in assay [12], 0.01%. In addition, the inhibition was -0.09% in assay [13]; -3.55% in assay [14]; -7.09% in assay [15]; -5.05% in assay [16]; -2.17% in assay [17]; -1.19% in [18]. The inhibition in assay [19] was -1.42%; in [20], -0.98%.
On to `Fc1ccc(-c2ncn(C3CCNCC3)c2-c2ccnc(Oc3ccc(Oc4ccccc4)cc3)n2)cc1`, for which the inhibition was 1.68% in assay [1]; 2.53% in assay [2]; 3.69% in assay [3]; 3.01% in assay [4]; 2.7% in assay [5]; 1.73% in [6]. In addition, the inhibition in [7] was 2.37%; in assay [8], 3.61%; in assay [9] it was 3.8%; in assay [10] it was 2.38%; in assay [11], 3.14%; in [12], 1.53%. Moreover, the inhibition stood at 2.46% in assay [13]; 3.23% in assay [14]; 3.39% in assay [15]; 4.76% in [16]; 2.42% in assay [17]; 2.46% in [18]. Moreover, the inhibition is 4.03% in assay [19] and 8.18% in assay [20].
Regarding `CCN(CC)Cc1ccc(Nc2nccc(-c3cnn4ncccc34)n2)cc1`, the inhibition was 9.36% in assay [1]; 2.02% in assay [2]; 13.7% in assay [3]; 0.21% in [4]; 2.52% in assay [5]; -0.63% in [6]. The inhibition in [7] was 2.49%; in assay [8], 2.26%; in assay [9], 3.81%; in [10] it was 0.43%; in assay [11] it was 9.62%; in assay [12], 1.11%. In addition, the inhibition is 7.61% in [13]; 3.89% in [14]; 4.57% in [15]; 3.92% in assay [16]; 2.8% in assay [17]; 3.26% in assay [18]. The inhibition worked out at 9.99% in assay [19] and 7.01% in assay [20].
`COc1cc2ncn(-c3cc(OCCc4ccccc4)c(C(N)=O)s3)c2cc1OC`: the inhibition is 0.3% in assay [1]; 0.94% in assay [2]; -1.5% in [3]; 0.33% in [4]; -0.89% in assay [5]; 0.83% in assay [6]. Further, the inhibition worked out at 0.32% in assay [7]; 1.71% in assay [8]; 1.86% in assay [9]; 1.48% in assay [10]; 2.25% in [11]; 0.21% in [12]. The inhibition in assay [13] was 3.41%; in [14], -0.42%; in [15], -1.95%; in assay [16], 2.58%; in [17], 2.59%; in [18], 2.79%. For the same compound, the inhibition was 4.42% in [19] and 1.45% in assay [20].
